DT40 TDP1 no CPT = qHTS for Inhibitors of human tyrosyl-DNA phosphodiesterase 1 (TDP1): qHTS in cells in absence of CPT; DT40 Tdp1-/- hTDP1 cells, no CPT, ATP luminescence, 48 h; Potency, µM (series often up to 46.2 µM), without a hit: at the highest dose activity change, negative = growth inhibition, most hits filed as inhibitors; 420,000 tested, 15% active; also: nearly all actives have a fitted effect of over 55% in size
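DT40 Tdp1-/-;hTDP1 cells, no CPT (DMSO vehicle only), 400 cells/well; compounds pin-transferred; ≥48 hr, 37 °C; CellTiter-Glo 30 min RT dark, luminescence read.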
VDR inh = vitamin D3 receptor (human) inhibition; P11473; VDR-SRC2-3 peptide fluorescence polarization, 2 h; Potency, µM, inactives show max response, negative = inhibition, most hits filed as inhibitors; 400,000 tested, 0.93% active
Target sequence (P11473 whole entry, looked up): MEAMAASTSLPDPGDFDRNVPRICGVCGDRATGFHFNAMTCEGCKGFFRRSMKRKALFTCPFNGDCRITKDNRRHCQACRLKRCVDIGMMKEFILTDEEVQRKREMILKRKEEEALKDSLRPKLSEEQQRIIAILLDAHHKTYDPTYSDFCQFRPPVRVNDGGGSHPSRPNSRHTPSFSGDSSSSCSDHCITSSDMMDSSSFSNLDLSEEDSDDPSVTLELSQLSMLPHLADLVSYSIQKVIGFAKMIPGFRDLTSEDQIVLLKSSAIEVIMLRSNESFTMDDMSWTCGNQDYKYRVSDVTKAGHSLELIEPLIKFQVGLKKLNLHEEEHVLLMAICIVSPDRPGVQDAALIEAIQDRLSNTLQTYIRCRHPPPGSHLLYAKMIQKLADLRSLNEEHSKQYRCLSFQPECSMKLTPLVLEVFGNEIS
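Compounds are added to VDR with labelled SRC2-3 coactivator peptide and held 2 h at room temperature. Inhibition of the VDR–peptide interaction is then read as a change in fluorescence polarization.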
TDP1 cell CPT = growth inhibition of DT40 Tdp1-/-;hTDP1 cells with camptothecin (screen for TDP1 inhibitors); chicken DT40 Tdp1-/-;hTDP1 cells + 20 nM CPT, ATP luminescence, 48 h; Potency, µM (highest dose often 46.2 µM), inactives show at the highest dose activity change, negative = growth inhibition, usual class: inhibitors; 420,000 tested, 12% active; AID 686979; also: nearly all actives have a fitted effect of over 55% in size
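Chicken DT40 Tdp1-/- cells complemented with human TDP1, 400 cells/well, exposed to compounds plus 20 nM camptothecin for at least 48 h at 37 C; viability read as ATP content by CellTiter-Glo luminescence.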
TDP1 inh = inhibitors of human tyrosyl-DNA phosphodiesterase TDP1 | recombinant TDP1, AlphaScreen DNA substrate cleavage | Potency, µM (top dose mostly 130 µM), without a hit: top-dose activity change, negative = inhibition, actives largely listed as inhibitors | 350,000 tested, 0.28% active; also: nearly all actives have a fitted effect of over 40% in size
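Recombinant E. coli-expressed Tdp1 (1 nM) preincubated with compound 15 min at RT, then 5'-biotin/3'-phosphotyrosine-FITC DNA substrate (15 nM) added for 5 min. AlphaScreen beads (10 ug/ml) added, 10 min RT; tyrosine-FITC cleavage read as signal loss.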
PLK1 PBD block = inhibitors of human PLK1 polo-box domain binding; P53350; Plk1 PBD binding of FITC phosphopeptide, fluorescence polarization; Potency, µM, inactives show max response, negative = inhibition, usual class: inhibitors; 360,000 tested, 2.8% active; AID 720504; also: series mostly up to about 57 µM; nearly all actives have a fitted effect of over 65% in size
KAT2A inh = GCN5L2 (KAT2A) acetyltransferase inhibition; GCN5L2 HAT assay, ThioGlo1 CoA-SH fluorescence; Q92830; Potency, µM (doses to about 58.9 µM), for the others: at the highest dose activity change, negative = inhibition, hits mostly inhibitors; 390,000 tested, 0.21% active
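Compounds, pin-transferred from DMSO stocks, meet 20nM GCN5L2 for 15 min before the reaction begins with H3(1-25) peptide (75uM) and acetyl-CoA (70uM). Thiol-reactive ThioGlo1 reports CoA release over 20 min at room temperature.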
An asterisk follows results filed as active; ? = inconclusive; / = no result given; [ ] = dose if it differs, or a comment. Shown are actives, neighbours in structure and some others; about 18% of the full set was active somewhere. Calls follow the shape of the dose curve; as a rule, active = well fitted curve in the direction sought with a large enough effect; inconclusive = small, poorly fitted or top-dose-only effect, or another doubt; inactive = no such curve, though single readings can be large; an effect the other way counts as inactive or inconclusive. % is scaled to controls: 0 for no effect and ±100 for the full control effect; potency is read from the fitted curve at half-maximal effect.

SMILES	DT40 TDP1 no CPT	VDR inh	TDP1 cell CPT	TDP1 inh	PLK1 PBD block	KAT2A inh
Cc1cc(C)c(C)c(S(=O)(=O)N2CCN(CC(=O)Nc3sccc3C#N)CC2)c1C	?	11%	26µM*	8%	-8%	-4%
CO/N=C(/C(=O)N[C@H]1C(=O)N2C(C(=O)O)=C(COC(C)=O)CSC12)c1csc(N)n1 (stereo partly specified)	-3%	?	-3%	?	/	-5%
CC1(Cc2ccc(Cl)cc2)C(=O)Nc2c(Cl)ccc(Cl)c21 (stereo unspecified)	?	/	26µM*	/	4%	/
O=C(O)CCC(=O)N1N=C(c2cccs2)CC1c1ccc(Br)cc1 (stereo unspecified)	-10%	3%	-9%	/	-11%	12%
Cc1cccc(-n2c(-c3ccco3)nc3c(cnn3-c3ccc(F)cc3)c2=O)c1	16µM*	-29%	16µM*	2%	/	-9%
COc1ccc(O[C@H]2C=C[C@@H](c3ccccc3)O[C@@H]2CO/N=C(\C)CCC(=O)OC[C@H]2O[C@H](c3ccccc3)C=C[C@@H]2Oc2ccc(OC)cc2)cc1	/	/	/	3%	/	-5%
COc1cc(-c2nnc(NC(=O)c3ccc(S(=O)(=O)N4CCOCC4)cc3)o2)cc(OC)c1OC	/	/	/	4%	/	-17%
CCN1CCN(CCNC(=O)c2ccc3nc(-c4cccc(C)c4)c(-c4cccc(C)c4)nc3c2)CC1	16µM*	4%	16µM*	6%	-25%	-8%
Cc1ccc(N2C(=O)C(Cl)=C(Nc3c(C)n(C)n(-c4ccccc4)c3=O)C2=O)cc1	13µM*	-59%	?	3%	-28%	-5%
O=c1c2c(nc3c(-c4ccc(Cl)cc4)c[nH]n13)CCCC2	4µM*	0%	3.5µM*	4%	-29%	2%
Cc1cc(C(=O)CSc2nnnn2-c2ccccc2)c(C)n1CCc1ccccc1	?	-7%	-7%	7%	3%	-4%
COc1cccc(-c2cnc3c(NC(C)=O)cc(-c4ccsc4)cn23)c1	15µM*	/	13µM*	/	?	/
O=C(N/N=C/C(Cl)=C/c1ccccc1)c1cnccn1	13µM*	2%	16µM*	2%	-7%	-6%
Cc1cc2c(cc1S(=O)(=O)NCc1ccccc1)n(C)c(=O)c(=O)n2C	-18%	-2%	-26%	/	-8%	-8%
Nc1nc2c(ncn2C2OC(COC(=O)c3ccccc3)C(OC(=O)c3ccccc3)C2OC(=O)c2ccccc2)c(=O)[nH]1 (stereo unspecified)	21µM*	-2%	?	4%	/	-18%
COc1ccc(CNCC(O)COc2ccc3[nH]c(=O)ccc3c2)cc1OC (stereo unspecified)	-2%	/	10%	/	/	/
CCc1ccc(O)c(CNCCNCc2cc(CC)ccc2O)c1	16µM*	-11%	23µM*	3%	-2%	-13%
COC(=O)CN1C(=S)N(c2ccc(F)cc2)C(=O)C1CC(=O)Nc1ccc(OC)cc1 (stereo unspecified)	6%	-13%	-11%	/	-16%	0%
CCc1nc2ccc(C(=O)N(CC)CCN(C)C)cn2c1N(C)C(=O)c1cccc(OC)c1	0%	/	-4%	/	2%	/
CCCc1c(C(=O)N/N=C/c2ccco2)nnn1-c1nonc1N	15%	3%	3%	-3%	-2%	-15%
C=C(C)COc1ccc(-c2[nH]ncc2-c2ccccc2)c(O)c1	21µM*	-5%	16µM*	8%	1%	-13%
Cc1ccc(-c2csc(NC(=O)c3c(C)noc3C)n2)cc1	9.2µM*	-1%	?	1%[56.1 µM]	-14%	-12%
COc1ccc(OC)c(C2CC(=O)Nc3c2c(=O)n(C)c2ncnn32)c1 (stereo unspecified)	/	-7%	/	3%	/	0%
CC(Nc1ncnc2ccccc12)c1ccccc1 (stereo unspecified)	0.73µM*	-13%	1.2µM*	-4%	?	-12%
COCCCNC(=O)c1ccc(Cn2c(=O)c3ccccc3n(CC(=O)NCCc3ccc(OC)c(OC)c3)c2=O)cc1	18µM*	6%	23µM*	1%	-3%	-12%
SMILES	DT40 TDP1 no CPT	VDR inh	TDP1 cell CPT	TDP1 inh	PLK1 PBD block	KAT2A inh
COc1cccc(NC(=O)NCc2ccccc2F)c1	-21%	?	?	0%	12µM*	2%
O=C1CCc2cc(S(=O)(=O)Nc3cccc(C(F)(F)F)c3)ccc2N1	/	/	/	1%	/	/
COc1cccc(CN2C(=O)C3(SCC(=O)N3c3cc(C)cc(C)c3)c3ccccc32)c1 (stereo unspecified)	/	2%	/	6%	/	-15%
Cc1ccc2nc(/C(C#N)=C/c3cn[nH]c3-c3ccc(F)cc3)[nH]c2c1	18µM*	-11%	?	4%	-4%	-1%
O=C(NCCc1nnc2n1CCN(Cc1c(F)cccc1F)CC2)c1ccco1	-11%	/	-3%	/	/	/
Cc1cc(C)c2nc3nc(C)c(C)cc3c(N)c2c1	6.5µM*	1%	8.2µM*	7%	-7%	-7%
COc1cc(OC)cc(-c2nc3nc(C)c(CCC(=O)Nc4cc(F)ccc4F)c(C)n3n2)c1	8.2µM*	-3%	?	6%	/	-7%
COCCCNC(=O)/C(C#N)=C/c1cccc(NC(=O)c2ccccc2Cl)c1	2.6µM*	?	2.6µM*	1%	-18%	27%
COc1ccc(-c2nc3ccc(C)cn3c2NCc2ccccc2)cc1SC1CCCCC1	23µM*	-5%	13µM*	/	-5%	?
COc1ccc(C2NC(=O)N(C)C3=C2C(=O)N(c2cccc(C(=O)O)c2)C3)cc1 (stereo unspecified)	-5%	-6%	-13%	6%	/	1%
COC(=O)[C@H](C(C)C)N(Cc1ccccc1)S(=O)(=O)CCNC1CCCC1	?	-12%	26µM*	0%[56.1 µM]	-5%	-1%
Brc1ccc(-c2ccc(CNCCSc3nnnn3-c3ccccc3)o2)cc1	?	0%	?	5%	/	-11%
CCc1nc2ccc(C(=O)NCCCN(C)C)cn2c1N(C)CCCc1ccccc1	?	/	?	/	-8%	/
COc1cccc(CN(CCC(C)C)S(=O)(=O)c2cc(Br)ccc2Br)c1	16µM*	-16%	18µM*	/	-7%	/
C=CCCN([C@H](CO)Cc1ccccc1)S(=O)(=O)c1ccccc1Br	-20%	12%	?	-2%[56.1 µM]	-1%	-2%
